Assay outcomes (PubChem)
RORgamma inh: ROR gamma (mouse) transcription inhibition | P51450 | Drosophila S2 Gal4-RORgamma UAS-luciferase reporter, 20 h | Potency, µM (doses to about 53.6 µM), actives largely listed as inhibitors | 5.4% of 310,000 active; also: nearly all actives have a fitted effect of over 60% in size
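Luminescence from a UAS-regulated Photinus luciferase reporter in stably transfected Drosophila Schneider cells is measured; decreased signal marks ROR gamma inhibition. Fusion expression is induced by 700 uM copper sulfate for 20 hr.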
GALK inh: blocks human galactokinase activity; Purified GALK, Kinase-Glo residual ATP luminescence; Potency, µM (titrated, usually from 57.5 µM), hits mostly inhibitors; 0.007% of 270,000 active; AID 1868
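5 nM enzyme, 35 uM ATP, 100 uM galactose, 20 mM HEPES pH8.0, 5 mM MgCl2; 1 h RT; residual ATP by Kinase-Glo Plus luminescence, qHTS format.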
TrxR1 substrate: substrates of rat thioredoxin reductase 1. Potency, µM (top dose mostly 114 µM). 0.01% of 390,000 active. O89049. purified TrxR1 substrate turnover, NADPH consumption readout; also: nearly all actives have a fitted effect of over 50% in size
Target sequence (O89049 whole entry, looked up): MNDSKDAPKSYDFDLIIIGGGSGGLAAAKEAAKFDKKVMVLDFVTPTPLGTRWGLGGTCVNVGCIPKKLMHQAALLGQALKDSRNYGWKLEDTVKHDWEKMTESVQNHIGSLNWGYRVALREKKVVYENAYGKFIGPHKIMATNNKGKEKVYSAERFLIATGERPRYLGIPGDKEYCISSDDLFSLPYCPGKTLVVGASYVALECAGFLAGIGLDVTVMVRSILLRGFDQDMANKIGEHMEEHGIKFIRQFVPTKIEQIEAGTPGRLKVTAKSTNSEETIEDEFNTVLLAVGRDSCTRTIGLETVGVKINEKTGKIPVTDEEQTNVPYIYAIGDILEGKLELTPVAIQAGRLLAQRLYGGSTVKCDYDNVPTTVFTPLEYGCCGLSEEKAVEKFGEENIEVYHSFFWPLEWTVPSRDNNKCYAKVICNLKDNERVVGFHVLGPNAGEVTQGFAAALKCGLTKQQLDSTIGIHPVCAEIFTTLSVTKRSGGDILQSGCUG
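Rat TrxR1, dispensed at 90 nM, was prereduced with 400 uM NADPH (final) for 5 min at ~22 deg C, then incubated with compound 15 min before 400 uM selenite. A first-read NADPH fluorescence drop versus no-compound background flagged substrates.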
rTrxR1 inhibitor: inhibitors of rat thioredoxin reductase 1; Potency, µM (top dose mostly 114 µM), actives largely listed as inhibitors; recombinant rTrxR1, NADPH fluorescence consumption, selenite substrate; AID 588453; O89049; 1% of 390,000 active; also: nearly all actives have a fitted effect of over 65% in size
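Rat TrxR1 (90 nM in the dispensed reagent) was pre-reduced with 400 uM NADPH for 5 min at room temperature, then incubated with compound for 15 min. After 400 uM selenite was added, NADPH fluorescence (Ex 340/Em 450 nm) was followed for 8 min.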
VP16 counter: Gal4-VP16 reporter inhibition counter-screen; Drosophila S2 Gal4-VP16 UAS-luciferase, luminescence, 20 h; Potency, µM (series often up to 53.6 µM), hits mostly inhibitors; 3.5% of 310,000 active;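 also: Gal4-VP16 expression switched on by copper sulfate through the metallothionein promoter; nearly all actives have a fitted effect of over 50% in size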
FBPA coupling cs: inhibits coupling enzyme system, counter-screen for aldolase hits; coupling enzyme system counterscreen, AmpLite Red fluorescence; activity change, negative = inhibition, % at 58.2 µM, hits read low; 0.67% of 290,000 active; AID 2472; in the data active = activity change below about -30%
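Final compound at 57.5 uM, incubated 10 min at RT with coupling enzyme reagent (glyceraldehyde-3-phosphate), then 20 min with substrate and AmpLite Red detection. Fluorescence read at 525/598 nm; tests interference with the coupling assay, not aldolase inhibition.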
Numbers stand for hits; [ ] = remark or other dose. Shown are actives, neighbours in structure and some others; about 5.9% of the full set was active somewhere. Unless noted, calls follow the shape of the dose curve; as a rule, active = well fitted curve in the direction sought with a large enough effect; inconclusive = small, poorly fitted or top-dose-only effect, or another doubt; inactive = no such curve, though single readings can be large; an effect the other way counts as inactive or inconclusive.

O=C(Nc1ccc(S(=O)(=O)N2CCOCC2)cc1)c1cc(S(=O)(=O)N2CCOCC2)ccc1Cl was read as RORgamma inh inactive, GALK inh inactive, TrxR1 substrate inactive, rTrxR1 inhibitor inactive and VP16 counter inconclusive.
Screening Cc1ccc(S(=O)(=O)c2nc(-c3ccccc3Br)oc2N(C)C)cc1 returned TrxR1 substrate inactive and rTrxR1 inhibitor 6.3µM.
CCC(CC)C(=O)N(CCc1ccc(OC)cc1)Cc1nc2ccccc2c(=O)[nH]1 was read as RORgamma inh 5µM, GALK inh inactive, TrxR1 substrate inactive, rTrxR1 inhibitor inactive, VP16 counter 10µM and FBPA coupling cs inactive.
For CC1=NN(C(=O)c2ccccc2)C(O)(c2ccc(Br)cc2)C1 (stereo unspecified) the results were RORgamma inh 7.9µM, GALK inh inactive, TrxR1 substrate inactive, rTrxR1 inhibitor inactive, VP16 counter inconclusive and FBPA coupling cs inactive.
For O=C(COc1ccccc1)Nc1ccncc1 the results were RORgamma inh inactive, GALK inh inactive, TrxR1 substrate inactive, rTrxR1 inhibitor inactive, VP16 counter inactive and FBPA coupling cs inactive.
`Cc1cccc2sc(NNC(=O)C3=COCCO3)nc12` gave RORgamma inh 2.2µM, GALK inh inactive, TrxR1 substrate inactive, rTrxR1 inhibitor inactive, VP16 counter 13µM and FBPA coupling cs inactive.
`Cc1cnc(SCCc2ccncc2)nc1C` gave RORgamma inh 13µM, GALK inh inactive, VP16 counter inconclusive and FBPA coupling cs inactive.
`CCCC(=O)Nc1ccccc1NC(=O)CCC` gave RORgamma inh inactive, GALK inh inactive, TrxR1 substrate inactive, rTrxR1 inhibitor inactive, VP16 counter inactive and FBPA coupling cs inactive.
COc1ccc(NS(=O)(=O)c2cc(NC(=O)c3ccc(C)o3)ccc2N2CCCCC2)cc1 was read as RORgamma inh 6.3µM, GALK inh inactive, TrxR1 substrate inactive, rTrxR1 inhibitor inactive, VP16 counter 4.5µM and FBPA coupling cs inactive.
Screening COCCNC(=O)CSc1nc2ccc(N3CCOCC3)cc2c(=O)n1Cc1ccc(OC)cc1 returned RORgamma inh 10µM, GALK inh inactive, TrxR1 substrate inactive, rTrxR1 inhibitor inconclusive, VP16 counter 14µM and FBPA coupling cs -39.
For COc1ccc(S(=O)(=O)N(C)c2ccc(C(=O)Nc3ccccc3C(=O)N3CCOCC3)cc2)cc1 the results were RORgamma inh inactive, GALK inh inactive, TrxR1 substrate inactive, rTrxR1 inhibitor inactive and VP16 counter inactive.
`COc1cccc2c1cc1c(=O)n(CC(=O)N3CCCC3)nc(C)n12` gave TrxR1 substrate inactive and rTrxR1 inhibitor inactive.
O=C(C1=C(O)C(=O)N(CCN2CCOCC2)C1c1ccccn1)c1cccs1 (stereo unspecified) was read as RORgamma inh inactive, GALK inh inactive, TrxR1 substrate inactive, rTrxR1 inhibitor 22µM, VP16 counter inactive and FBPA coupling cs inactive.
COc1ccnc(CSC(N)=Nc2ccc(F)cc2)c1 was read as RORgamma inh 10µM, GALK inh inactive, TrxR1 substrate inactive, rTrxR1 inhibitor inactive, VP16 counter inconclusive and FBPA coupling cs inactive.
S=C(NNc1nc(Nc2ccccc2)nc(N2CCCCC2)n1)NC1CCCCC1 was read as RORgamma inh 4.5µM, GALK inh inactive, TrxR1 substrate inactive, rTrxR1 inhibitor inactive, VP16 counter 13µM and FBPA coupling cs inactive.
For CCN1C(=O)c2ccccc2S(=O)(=O)c2ccc(C(=O)NCc3ccc(OC)cc3)cc21 the results were TrxR1 substrate inactive and rTrxR1 inhibitor inactive.
Screening CC1C/C(=C/c2ccncc2)C(=O)/C(=C/c2ccncc2)C1 (stereo unspecified) returned RORgamma inh 7.1µM, GALK inh inactive, TrxR1 substrate inactive, rTrxR1 inhibitor 14µM, VP16 counter 2.8µM and FBPA coupling cs inactive.
`O=C(NC1CCCc2ccccc21)c1ccccc1` (stereo unspecified) gave RORgamma inh inactive, GALK inh inactive, TrxR1 substrate inactive, rTrxR1 inhibitor inactive, VP16 counter inactive and FBPA coupling cs inactive.
`Cc1n[nH]c(=S)n(NC(=O)/C=C/C(=O)Nn2c(=S)[nH]nc(C)c2=O)c1=O` gave RORgamma inh inactive, GALK inh inactive, TrxR1 substrate inactive, rTrxR1 inhibitor inactive, VP16 counter inactive[10 µM] and FBPA coupling cs inactive.
`O=C(/C=C\c1ccccc1)Oc1cccc2cccnc12` gave RORgamma inh 1.41µM, GALK inh inactive, TrxR1 substrate inactive, rTrxR1 inhibitor inactive, VP16 counter 3.16µM and FBPA coupling cs inactive.
`CC(C)=CC(=O)N1CCC(N2CCC(C(=O)N3CCOCC3)CC2)CC1` gave RORgamma inh inactive, GALK inh inactive, TrxR1 substrate inactive, rTrxR1 inhibitor inactive, VP16 counter inactive and FBPA coupling cs inactive.
Screening CC(=O)N(Cc1ccc(F)cc1)c1cccc(C)c1C returned RORgamma inh inactive, GALK inh inactive, TrxR1 substrate inactive, rTrxR1 inhibitor inactive, VP16 counter inactive[10 µM] and FBPA coupling cs inactive.
COc1ccc(OCCNC(=S)Nc2cccc3ccccc23)cc1 was read as RORgamma inh 2.8µM, GALK inh inactive, TrxR1 substrate inactive, rTrxR1 inhibitor inactive, VP16 counter 6.3µM and FBPA coupling cs inactive.
For CN1CCO/C1=C(\C(Cl)=C(Cl)Cl)[N+](=O)[O-] the results were RORgamma inh inactive, GALK inh inactive, TrxR1 substrate inactive, rTrxR1 inhibitor inactive, VP16 counter inactive and FBPA coupling cs inactive.
Screening COc1ccc(CSc2nc(C)cc(=O)[nH]2)cc1Br returned RORgamma inh inactive, GALK inh inactive, TrxR1 substrate inactive, rTrxR1 inhibitor inactive, VP16 counter inactive and FBPA coupling cs inactive.
For Cc1cc(C)cc(OCCSc2nc(-c3ccc(C(C)(C)C)cc3)nc3cc(=O)[nH]n23)c1 the results were TrxR1 substrate inactive and rTrxR1 inhibitor inconclusive.
For Cc1cc(C(=O)N/N=C/c2ccc(N(C)C)cc2)c2ccccc2n1 the results were RORgamma inh 16µM, GALK inh inactive, TrxR1 substrate inactive, rTrxR1 inhibitor inactive, VP16 counter inactive and FBPA coupling cs inactive.
`COC(=O)Cc1ccc(NC(=S)NCCO)cc1` gave RORgamma inh inactive, GALK inh inactive, TrxR1 substrate inactive, rTrxR1 inhibitor inactive, VP16 counter inactive and FBPA coupling cs inactive.
`O=C(CCCn1ncn2c(cc3occc32)c1=O)NCc1ccccc1F` gave RORgamma inh inactive, GALK inh inactive, TrxR1 substrate inactive, rTrxR1 inhibitor inactive, VP16 counter inactive and FBPA coupling cs inactive.
`Cc1ccc(OCCN2CCN(C(=O)CCC(=O)Nc3nnc(C(C)C)s3)CC2)cc1` gave RORgamma inh inactive, GALK inh inactive, TrxR1 substrate inactive, rTrxR1 inhibitor inactive, VP16 counter 13µM and FBPA coupling cs inactive.
